According to PubChem BioAssay (NCI):
This is part of a sample that, as a whole, favours compounds with a hit. Of some 83,000 tested, about 20% had one in any assay.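 For each line, cells grew in 96-well plates with the test compound present at a single concentration for 48 hours.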 Activity calls are given as the source filed them. How the source made its calls: active means growth percent below 10; inactive means the rest.

Columns and labels:
Test in all cases: NCI-60 one-dose screen, 48 h (100 = growth as untreated, 0 = no growth, -100 = all killed)
Details in all cases: 10 µM unless noted
[1] = tested on: SK-MEL-2 melanoma
[2] = tested on: EKVX NSCLC
[3] = tested on: SN12C renal
[4] = tested on: UO-31 renal
[5] = tested on: TK-10 renal
[6] = tested on: ACHN renal
[7] = tested on: CAKI-1 renal
[8] = tested on: A498 renal
[9] = tested on: CCRF-CEM leukemia
[10] = tested on: MOLT-4 leukemia

Measured: growth

COc1ccc2c(c1)C(C)Cc1c(ncnc1-n1cnc3cc(C)ccc31)N2C (stereo not given)
active: [8] 6.42% | [9] 7.96%
inactive: [1] 47.4% | [2] 40.3% | [3] 30.1% | [4] 43.5% | [5] 53.6% | [6] 29% | [7] 23.2% | [10] 11%

CCN1C2CCC1/C(=C\c1ccccc1)C(=O)/C2=C/c1ccccc1
inactive: [1] 54.9% | [2] 71.4% | [3] 55.4% | [4] 61.1% | [5] 84.6% | [6] 57.7% | [7] 81.8% | [8] 66.1% | [9] 28.1% | [10] 31%

c1cc(OCCN2CCCC2)ccc1CNc1ccc2nc(CCC3CCCCC3)[nH]c2c1
active: [4] 9.54% | [7] 4.69% | [10] 9.92%
inactive: [1] 35.6% | [2] 80.9% | [3] 71.3% | [5] 95.1% | [6] 60.4% | [8] 34.2% | [9] 12.7%

Cc1ccc2cnc(N)c(C#Cc3cc(C(=O)Nc4ccc(CN5CCN(C)CC5)c(C(F)(F)F)c4)cnc3C)c2c1
active: [1] 6.23% | [3] 2.6% | [4] -82% | [6] -100% | [7] -35.7% | [8] -75.9% | [9] -34.8% | [10] -5.68%
inactive: [2] 12.6% | [5] 39.7%

Cc1ccc(C(=O)c2ccc(CC(=O)N/N=C/c3cccc(O)c3O)n2C)cc1
inactive: [1] 95.3% | [2] 58.8% | [3] 46.8% | [4] 14.2% | [5] 38.8% | [6] 13.5% | [7] 37.3% | [8] 93.3% | [9] 13.1% | [10] 11.2%

CCOC(=O)C1=C(c2ccccc2)N=C2N(c3ccccc3)N=C(C(C)=O)N2C1c1ccc(F)cc1 (stereo not given)
inactive: [1] 112% | [2] 97% | [3] 94.3% | [4] 84.3% | [5] 104% | [6] 96.7% | [7] 91.8% | [8] 70.4% | [9] 95.9% | [10] 101%

Oc1nc(NCc2ccccc2)sc1/C=C1\C=Nc2ncccc21
inactive: [1] 72.9% | [2] 73.7% | [3] 72.8% | [4] 84.8% | [5] 64.4% | [6] 29.2% | [7] 74.6% | [8] 63.4% | [9] 49.6% | [10] 52.4%

CC(C)C1C2=C(NCCN1C(=O)c1ccncc1)C(C)(C)N(Cc1ccccc1)C2=O (stereo not given)
inactive: [1] 97.4% | [2] 99.1% | [3] 93.3% | [4] 83.2% | [5] 89.9% | [6] 105% | [7] 94.4% | [8] 113% | [9] 108% | [10] 84%

CC[C@@H](C(=O)[C@@H](C)[C@@H](O)[C@H](C)[C@@H]1O[C@@H]([C@@H](CC)C(=O)ONC(=O)c2ccccc2O)CC[C@@H]1C)C1O[C@]2(C=CC(=O)[C@]3(CC[C@@](C)([C@H]4CC[C@](O)(CC)[C@H](C)O4)O3)O2)[C@H](C)C[C@@H]1C (stereo not given in full)
inactive: [1] 76.9% | [2] 45.2% | [3] 24.1% | [4] 36.9% | [5] 75.8% | [6] 50.2% | [7] 39.2% | [8] 36.4% | [9] 36.6% | [10] 45.1%

CNC(=O)c1cc(Oc2ccc3c(c2)sc2nc(-c4cc(C(F)(F)F)cc(C(F)(F)F)c4)cn23)ccn1
inactive: [1] 56.8% | [2] 45.1% | [3] 60.2% | [4] 61.7% | [5] 36% | [6] 50.3% | [7] 51.1% | [8] 42.5% | [9] 64.1% | [10] 45.3%

Cc1c2cnccc2c(C)c2c1c1cc(CO)ccc1n2C
active: [1] -75.5% | [2] -15.2% | [3] -33.8% | [4] -32.6% | [5] -27.7% | [6] -36.4% | [7] -28.3% | [8] -67.1% | [9] -7.79% | [10] -10.8%

CCn1cc(C(=O)O)c(=O)c2cc(F)c(N3CCN(CC(=O)Nc4ccccc4)C(C)C3)c(F)c21 (stereo not given)
inactive: [1] 122% | [2] 104% | [3] 103% | [4] 76.5% | [5] 108% | [6] 97.8% | [7] 87% | [8] 73.4% | [9] 96.7% | [10] 107%

COc1ccc2c(c1)CC[C@@H]1[C@@H]2CC[C@]2(C)C3C(=CC(COC(C)=O)C4C(=O)N(c5ccc(Cl)cc5)C(=O)C43)C[C@@H]12 (stereo not given in full)
inactive: [1] 108% | [2] 108% | [3] 101% | [4] 79.1% | [5] 120% | [6] 95.8% | [7] 108% | [8] 108% | [9] 75.5% | [10] 63.9%

COc1cc(/C=C2\C(=O)N(CCCOc3cc(O)c4c(=O)cc(-c5ccccc5)oc4c3)c3ccccc32)cc(OC)c1O
inactive: [1] 81.1% | [2] 88.4% | [3] 91.3% | [4] 61.9% | [5] 87% | [6] 93.3% | [7] 85.2% | [8] 91.7% | [9] 70.2% | [10] 64.7%

Cc1ccc(C2CC(c3cccc(Nc4ccncc4)c3)=Nc3c(N)nc(N)nc3N2)cc1 (stereo not given)
inactive: [1] 71.1% | [2] 60.2% | [3] 61.2% | [4] 75.3% | [5] 99.8% | [6] 56.1% | [7] 72.3% | [8] 86% | [9] 33.9% | [10] 33.4%
